{"source": "PubChem BioAssay AID598", "about": "(SRMLSC, 2007)", "note": "Screen size: about 85,000 compounds; about 5,100 (6%) were called active.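 The calls were made as follows: active = viability at or below 40%; inactive = viability above 40%.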 Many of the other results were omitted from the sample, so actives are more common in it than they were."}
{"experiment": "proliferation blockers of H69AR lung cancer cells, primary screen, cell-based, human, 86K library (AID 598);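 also: multidrug resistant small cell line overexpressing MRP-1 efflux transporter; 100% = mean luminescence of untreated control wells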", "conditions": "H69AR lung tumor viability, ATP luminescence, 72 h; at 10 µM; active compounds read low"}
{"smiles": "O=C(Cc1c(O)c2ccccc2[nH]c1=O)NCc1ccccc1", "viability": "101% (inactive)"}
{"smiles": "O=C(Nc1c(-c2ccccc2)nc2c(Br)cc(Br)cn12)c1ccco1", "viability": "29.5% (active)"}
{"smiles": "COc1ccc(-c2cc(C(F)(F)F)nc(NCc3cccnc3)n2)cc1", "viability": "92.9% (inactive)"}
{"smiles": "O=C(NCc1ccc(Cl)c(Cl)c1)c1cccnc1", "viability": "94.2% (inactive)"}
{"smiles": "CCOC(=O)c1cnc(SC)nc1Sc1ccc(Cl)cc1Cl", "viability": "85.4% (inactive)"}
{"smiles": "Cc1ccc(S(=O)(=O)NC(=O)COc2ccccc2C)cc1", "viability": "97.9% (inactive)"}
{"smiles": "O=C(c1ccc2c(c1)OCO2)N1CCOCC1", "viability": "96.2% (inactive)"}
{"smiles": "CC(C)CCSc1ncnc2c1oc1nc3c(cc12)COC(C)(C)C3", "viability": "68.6% (inactive)"}
{"smiles": "Cc1nn(Cc2ccccc2)c2c1C(c1ccccc1)C(C#N)=C(N)O2", "note": "(stereo not drawn)", "viability": "76.3% (inactive)"}
{"smiles": "CC(C)c1cc(C(=O)O)n[nH]1", "viability": "102% (inactive)"}
{"smiles": "CCN(CC)C(=O)CC1(c2ccccc2OC)CCOC(C(C)C)C1", "note": "(stereo not drawn)", "viability": "86.8% (inactive)"}
{"smiles": "CN(C)S(=O)(=O)c1ccc(NC(=O)COC(=O)c2n[nH]c3ccccc23)cc1", "viability": "78.6% (inactive)"}
{"smiles": "Cc1ccc(S(=O)(=O)NCCN2CCOCC2)cc1C", "viability": "100% (inactive)"}
{"smiles": "C=CCn1c(N)c(S(=O)(=O)c2cccs2)c2nc3ccccc3nc21", "viability": "76.4% (inactive)"}
{"smiles": "COC(=O)c1ccc(CSc2ccc3nnc(-c4ccccc4)n3n2)o1", "viability": "71.6% (inactive)"}
{"smiles": "CCCCN(CCCC)C(=O)CCS(=O)(=O)c1ccc2c(c1)n(C)c(=O)c(=O)n2C", "viability": "70.2% (inactive)"}
{"smiles": "O=c1c2ccccc2nnn1CSc1nc2sc3c(c2c(=O)n1CC1CCCO1)CCC3", "note": "(stereo not drawn)", "viability": "54.9% (inactive)"}
{"smiles": "Oc1c(CN2CCN(c3ccc(F)cc3)CC2)cc(Cl)c2cccnc12", "viability": "5.07% (active)"}
{"smiles": "O=S(=O)(N1CCCCC1)N1CCNCC1", "viability": "100% (inactive)"}
{"smiles": "COc1ccc(-n2c(C)nc3c(cnn3-c3ccccc3)c2=O)cc1", "viability": "19.6% (active)"}
{"smiles": "CCOC(=O)c1cc2n(c1C)-c1ccccc1C2=O", "viability": "90.3% (inactive)"}
{"smiles": "CCCc1nc2ccccc2c(C(=O)OCc2nnc(-c3cc(OC)c(OC)c(OC)c3)o2)c1CC", "viability": "50.2% (inactive)"}
{"smiles": "O=C(O)[C@@H]1CCCN1c1ncnc2sc3c(c12)CCC3", "viability": "86.5% (inactive)"}
{"smiles": "NC1=NC(=O)C2(COC(c3ccccc3Cl)OC2)S1", "note": "(stereo not drawn)", "viability": "92.6% (inactive)"}
{"smiles": "Cc1ccc(OCc2nnc(NC(=O)OCC(C)C)s2)cc1", "viability": "102% (inactive)"}
{"smiles": "Cc1cccc(N2CCN(C(=O)C3CCN(S(=O)(=O)c4cnc[nH]4)CC3)CC2)c1C", "viability": "93.6% (inactive)"}
{"smiles": "CCOc1ccc(N(CC(=O)OC)S(=O)(=O)c2c(C)noc2C)cc1", "viability": "96.6% (inactive)"}
{"smiles": "CCCCNC(=O)C1CCCN(S(=O)(=O)c2ccc(S(=O)(=O)NCC(C)C)cc2)C1", "note": "(stereo not drawn)", "viability": "90.8% (inactive)"}
{"smiles": "COc1ccccc1-n1c(CNC(=O)c2ccccc2)nnc1SCC(=O)Nc1nnc(C)s1", "viability": "108% (inactive)"}
{"smiles": "COc1cccc(C(=O)c2cc3ccc(O)cc3oc2=O)c1", "viability": "68.4% (inactive)"}
{"smiles": "CCCCCN1CC(O)=C(c2nc(-c3ccc(Cl)cc3)cs2)C1=N", "viability": "99% (inactive)"}
{"smiles": "CC1(C)COC(c2cccn2Cc2ccccc2Cl)=N1", "viability": "104% (inactive)"}
{"smiles": "Cc1nc(NC(=O)C2CCCCC2)sc1C", "viability": "91.5% (inactive)"}
{"smiles": "Cc1[nH][nH]c(=O)c1C(c1ccc(-c2ccc(Cl)cc2)o1)c1c(C)[nH][nH]c1=O", "viability": "1.92% (active)"}
{"smiles": "Cc1nc2ccccc2n1C(=O)N1CCOCC1", "viability": "82.5% (inactive)"}
{"smiles": "CN=C1SC(CC(=O)Nc2ccc(C(=O)O)cc2)C(=O)N1C", "note": "(stereo not drawn)", "viability": "97.5% (inactive)"}
{"smiles": "C1=C(CCNc2ncnc3c2cnn3-c2ccccc2)CCCC1", "viability": "77% (inactive)"}
{"smiles": "N=c1c2c(-c3ccccc3)c(-c3ccccc3)n(Cc3ccccc3)c2ncn1CCCO", "viability": "0.82% (active)"}
{"smiles": "CCCCCCC12CCC(C(=O)O)(CC1)CC2", "viability": "79.3% (inactive)"}
{"smiles": "Cc1nc2ccccc2c(=O)n1CCCn1ccnc1", "viability": "99% (inactive)"}
{"smiles": "C=C(C)CNC(=S)/N=c1\\scc(C)n1CC", "viability": "91.2% (inactive)"}
{"smiles": "COC(=O)/C(NC(C)=O)=C(\\C)c1ccc(Cl)cc1", "viability": "102% (inactive)"}
{"smiles": "Cc1nnc(NCCO)c2ccccc12", "viability": "89.8% (inactive)"}
{"smiles": "CC(C)Cn1c(N)c(C(=O)NCc2cccs2)c2nc3ccccc3nc21", "viability": "1.75% (active)"}
{"smiles": "CCOC(=O)c1ccccc1NS(=O)(=O)c1ccc(OC)cc1", "viability": "18.2% (active)"}
{"smiles": "Cc1ccnc(N2CCC(C(=O)NC3CCCCCC3)CC2)n1", "viability": "77.9% (inactive)"}
{"smiles": "Cc1cc(C)c(S(=O)(=O)N2C=CC(C(F)(F)F)=NCC2)c(C)c1", "viability": "109% (inactive)"}
{"smiles": "COC(=O)c1ccc(/C=N\\n2c(C)nnc2C)cc1", "viability": "99.6% (inactive)"}
{"smiles": "CCOC(=O)CN1C(=O)C(O)(CC(=O)c2ccccn2)c2ccccc21", "note": "(stereo not drawn)", "viability": "46.4% (inactive)"}
{"smiles": "Cc1ccc(Nc2nc(CSc3nnnn3-c3ccccc3)cc(=O)[nH]2)cc1", "viability": "23.1% (active)"}
{"smiles": "CCOC(=O)CN1C(=O)C(=O)c2cc(C)ccc21", "viability": "20.2% (active)"}
{"smiles": "COc1ccc(C(=O)c2oc3ccc(Br)cc3c2NC(C)=O)cc1", "viability": "37.9% (active)"}
{"smiles": "Cc1ccc(CN2CCN(/N=C/c3ccco3)CC2)c(C)c1", "viability": "106% (inactive)"}
{"smiles": "CCOc1ccc(Cn2nnc(C(=O)NCc3ccccc3)c2N)cc1", "viability": "90.5% (inactive)"}
{"smiles": "CCNC(=O)c1sccc1-n1cccc1", "viability": "103% (inactive)"}
{"smiles": "O=C(Cn1c(-c2cscn2)nc2ccccc21)Nc1ccc(Cl)cc1", "viability": "72.9% (inactive)"}
{"smiles": "CCN(c1ccccc1)S(=O)(=O)c1cccc(C(=O)O)c1", "viability": "103% (inactive)"}
{"smiles": "CCCCn1c(SCC(=O)NCCc2ccc(OC)c(OC)c2)nc2c1c(=O)n(C)c(=O)n2C", "viability": "86.6% (inactive)"}
{"smiles": "CCc1ccc(Nc2ncc3c(n2)CC(c2ccco2)CC3=O)cc1", "note": "(stereo not drawn)", "viability": "26.3% (active)"}
{"smiles": "CCCn1c(SCC(=O)Nc2cccc(C(=O)OCC)c2)nnc1-c1ccoc1C", "viability": "78.9% (inactive)"}
{"smiles": "O=c1oc2cc(O)ccc2cc1-c1ccc(F)cc1", "viability": "88.7% (inactive)"}
{"smiles": "CC1Cc2ccccc2N1C(=O)c1cc2sccc2n1Cc1ccccc1", "note": "(stereo not drawn)", "viability": "90.3% (inactive)"}
{"smiles": "CCCc1nc2sc3c(c2c(=O)n1NC(=O)CCCl)CCCC3", "viability": "36% (active)"}
{"smiles": "CC1(C)CC(CC(=O)O)C(=O)O1", "note": "(stereo not drawn)", "viability": "98% (inactive)"}
{"smiles": "Cc1[nH]n(-c2ccc(Cl)cc2)c(=O)c1/C=N/n1c(C)nc2ccccc2c1=O", "viability": "50.4% (inactive)"}
{"smiles": "CCOC(=O)C1C(=O)NCC1c1ccccc1", "note": "(stereo not drawn)", "viability": "99.9% (inactive)"}
{"smiles": "CCNS(=O)(=O)c1ccc(NC(=O)Nc2cccc(OC)c2)cc1", "viability": "82.3% (inactive)"}
{"smiles": "C=CCn1c(SCC(=O)/C(C#N)=C(\\C)N)nc2sc(C)c(C)c2c1=O", "viability": "6.3% (active)"}
{"smiles": "Cc1ccc(NC(=S)NC(NC(=O)Cc2cccc3ccccc23)C(Cl)(Cl)Cl)cc1", "note": "(stereo not drawn)", "viability": "0.99% (active)"}
{"smiles": "CCOC(=O)c1ccc2c(c1)nc(C)n2CC", "viability": "113% (inactive)"}
{"smiles": "Cc1ccc(-c2noc(CSc3nnc(-c4ccncc4)n3-c3ccc(F)cc3)n2)cc1", "viability": "27.9% (active)"}
{"smiles": "O=C(COC(=O)C12CC3CC(CC(C3)C1)C2)NCc1ccco1", "viability": "83.8% (inactive)"}
{"smiles": "COc1ccc(Nc2oc(-c3ccccc3Cl)nc2C#N)cc1", "viability": "14.3% (active)"}
{"smiles": "CCOC(=O)C1=C(CN2CCc3ccccc32)NC(=O)NC1c1ccc(Cl)cc1", "note": "(stereo not drawn)", "viability": "48.1% (inactive)"}
{"smiles": "CCCOC(=O)c1[nH]c2c(c1C)C(=O)CC(c1cc(OC)c(OC)c(OC)c1)C2", "note": "(stereo not drawn)", "viability": "80.3% (inactive)"}
{"smiles": "COc1ccc(C)cc1S(=O)(=O)NCCc1ccccc1", "viability": "96% (inactive)"}
{"smiles": "Cc1ccc(C(=O)Nc2ccccc2C(=O)NC2CCCCC2)cc1S(=O)(=O)N1CCOCC1", "viability": "73% (inactive)"}
{"smiles": "COc1ccc(-n2nnnc2SCC(=O)Nc2ccccc2)cc1", "viability": "103% (inactive)"}
{"smiles": "Cc1ccc(F)c(NC(=O)CCc2ccccc2)c1", "viability": "97.8% (inactive)"}
{"smiles": "O=C(O)CSCc1ccc(C(=O)O)o1", "viability": "96.9% (inactive)"}
{"smiles": "COc1ccc(/C(O)=C2\\C(=O)C(=O)N(Cc3ccco3)C2c2ccc(OC)cc2OC)cc1", "note": "(stereo not drawn)", "viability": "97.1% (inactive)"}
{"smiles": "O=C(OCc1ccccc1F)c1ccc2c(c1)OCCO2", "viability": "91.2% (inactive)"}
{"smiles": "COc1ccc(-c2oc(/N=C/N3CCCC3)c(C#N)c2-c2ccc(OC)cc2)cc1", "viability": "99.1% (inactive)"}
{"smiles": "Cc1cc(Br)ccc1NC(=O)C1CCCO1", "note": "(stereo not drawn)", "viability": "101% (inactive)"}
{"smiles": "CCn1c(/C=C/c2ccc([N+](=O)[O-])o2)nc2ccccc2c1=O", "viability": "6.55% (active)"}
{"smiles": "CCOC(=O)c1[nH]c(C)c(C(=O)OCC(=O)N2c3ccccc3CC2C)c1C", "note": "(stereo not drawn)", "viability": "87% (inactive)"}
{"smiles": "COC(=O)COc1ccc2oc(=O)cc(C)c2c1", "viability": "91.9% (inactive)"}
{"smiles": "CCC(CC)C(=O)N1CC(=O)Nc2ccc(Br)cc2C1c1ccccc1", "note": "(stereo not drawn)", "viability": "87% (inactive)"}
{"smiles": "O=C(NCc1ccccc1Cl)c1csc2c1CCCCC2", "viability": "97.3% (inactive)"}
{"smiles": "COC(=O)c1ccccc1NC(=O)Cn1nc(C(F)(F)F)c2c1CCC2", "viability": "84.3% (inactive)"}
{"smiles": "CCC(C)NC(=O)CCCc1ccccc1", "note": "(stereo not drawn)", "viability": "86.3% (inactive)"}
{"smiles": "O=C(Nc1nnc(SCc2ccccc2)s1)c1ccco1", "viability": "96% (inactive)"}
{"smiles": "Cc1cc(NC(=O)CSc2nnc(-c3ccc(Cl)s3)o2)no1", "viability": "96.5% (inactive)"}
{"smiles": "CCOc1ccc(C2C(C(=O)O)c3ccccc3C(=O)N2CCN2CCOCC2)cc1", "note": "(stereo not drawn)", "viability": "85.1% (inactive)"}
{"smiles": "CCC(C(=O)NCc1ccc(OC)cc1)n1nc(C)n2c(cc3occc32)c1=O", "note": "(stereo not drawn)", "viability": "80.3% (inactive)"}
{"smiles": "Cc1ccc(-c2cnc(NC(=O)CCC(=O)N(C)Cc3ccccc3)n2C)cc1", "viability": "100% (inactive)"}
{"smiles": "O=C(c1ccco1)N1CCN(C(=O)C2CCCN(S(=O)(=O)c3cccc4nsnc34)C2)CC1", "note": "(stereo not drawn)", "viability": "91.1% (inactive)"}
{"smiles": "Cc1ccc2c(Cl)c(C(=O)NCCCn3ccnc3)sc2c1", "viability": "88.9% (inactive)"}
